A selection: hits, their analogues and other compounds. The true share with any hit is near 21%.
HCV inhibitor: inhibitors of hepatitis C virus infection. actives 3.4% (n = 340,000). Potency, µM (series often up to 41.8 µM), inactives show at the highest dose activity change, negative = inhibition, most hits filed as inhibitors. AID 651820. Huh7.5.1 HCVcc-Cre infection, luciferase reporter, 44 h; note: potency is the fitted concentration of half-maximal effect; % is set by controls: 0 for no effect and ±100 for the full control effect
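Seed cells (1,000/well) for 4 h; treat with compound and infect with HCVcc-Cre, moi about 0.5. Incubate 44 h, then detect luciferase activity.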
Cycloheximide cs: counter-screen hit for Shiga toxin inhibitors, cycloheximide | cell reporter, cycloheximide protein synthesis inhibition counterscreen | max response, % | actives 12% (n = 300,000) | AID 2314; in the data active = max response mostly above about 13%, no sharp cut-off; inactive = mostly below about 14%; note: read at 38.3 µM for the half of the compounds with a filed dose; 0% is about no effect
Pf growth 48h: inhibits P. falciparum growth in the first generation, 48 h; P. falciparum luciferase growth in erythrocytes, 48 h; Potency, µM (doses to about 28.7 µM), for the others: at the highest dose activity change, negative = inhibition, most hits filed as inhibitors; actives 5.9% (n = 310,000); note: potency is the fitted concentration of half-maximal effect; % is set by controls: 0 for no effect and ±100 for the full control effect
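Cell-based growth assay: transgenic P. falciparum expressing firefly luciferase, cultured in red cells within RPMI 1640 containing 0.5% w/v Albumax, 24 mM bicarbonate and gentamycin. A drop in luciferase activity indicates inhibition.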
Pf growth 96h: inhibits malaria parasite growth, 96 h. P. falciparum luciferase reporter growth, 96 h. Potency, µM (series often up to 28.7 µM), for the others: at the highest dose activity change, negative = inhibition, actives largely listed as inhibitors. actives 6.9% (n = 320,000); note: potency is the fitted concentration of half-maximal effect; % is set by controls: 0 for no effect and ±100 for the full control effect
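Infected RBCs, 2% Hct / 0.05% parasitemia final; luciferase-reporter P. falciparum; cpd 96 h, 37 C, 5% CO2; luciferase detection reagent; luminescence.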
Shiga inhibitor: Shiga toxin inhibition | Vero cells, Shiga toxin protein synthesis inhibition reporter | inhibition, % at 38.7 µM | actives 9.2% (n = 290,000); in the data active = inhibition mostly above about 28%, no sharp cut-off; inactive = mostly below about 43%; note: 0% is about no effect
HCMV antiviral: human cytomegalovirus inhibition | HFF cells, HCMV-luciferase reporter, 72 h; hits give low values | activity change, negative = inhibition, % at 57.5 µM | actives 4.5% (n = 410,000) | AID 1259415; in the data active = activity change below about -60%; inconclusive = no clear call, values can overlap the other calls; inactive = above about -39%; note: % is set by controls: 0 for no effect and ±100 for the full control effect
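Luciferase read-out from HCMV-luciferase-infected HFFs (MOI 1 PFU/cell) 72 h post infection at 37C; compounds added after 16 h cell attachment; activity normalized between buffer-only basal and Salinomycin (10uM) inhibitor controls.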
Numbers without * were called inactive; i = inactive; ? = inconclusive; . = no result given; [ ] = remark or other dose. Unless noted, calls come from the whole dose curve; as a rule, active = well fitted inhibition curve with a large enough effect; inconclusive = small, poorly fitted or top-dose-only effect, or another doubt; inactive = no such curve, though single readings can be large or run the other way.

SMILES	HCV inhibitor	Cycloheximide cs	Pf growth 48h	Pf growth 96h	Shiga inhibitor	HCMV antiviral
C/C(CC(=O)Nc1ccc(C)c(Cl)c1)=N\NC(=O)c1ccccn1	2%	51*	-3%	19%	77*	-3
Cc1cc(C(=O)CSc2nncs2)c(C)n1-c1ccc2c(c1)OCO2	?	26*	?	.	62*	-69*
COc1cc(C(=O)Nc2nc3ccccc3[nH]2)cc(OC)c1OC	-25%	10	?	9.3µM*	19	59
CC(C)C(C)(C#N)NC(=O)COC(=O)C1CCN(S(=O)(=O)c2ccc3c(c2)OCCO3)CC1 (stereo not drawn)	0%	.	.	.	.	-10
O=C(COc1ccccc1Cl)NCc1ccncc1	20%	32*	-7%	6%	77	20
CCS(=O)(=O)N1Cc2ccccc2CC1C(=O)Nc1nnc(SCc2ccc(C#N)cc2)s1 (stereo not drawn)	-12%	-2	-16%	-9%	5	-66*
COc1cccc(C2NC(=O)CCC2[N+](=O)[O-])c1OC (stereo not drawn)	8%	-2	3%	41%	-1	-34
CC(=O)NC12CC3CC(C1)CC(C(=O)Oc1ccc(N(C)S(=O)(=O)c4cc(C)ccc4C)cc1)(C3)C2	?	.	?	13µM*	.	-13
CN(C)/C=N/c1nc(-c2ccc3c(c2)OCO3)cs1	?	53*	i	404%	178*	33
Cc1ccc(C)c(OCC(=O)Nc2nc3ccc([N+](=O)[O-])cc3s2)c1C	11µM*	1	24%	35%	-16	-65*
CCOc1ccc(-c2ncncc2-c2ccccc2OC)c(O)c1	-39%	9	2.9µM*	?	5	-38
CCC(Oc1ccccc1)C(=O)Nc1cc(-c2ccccc2OC)nn1-c1ccccc1 (stereo not drawn)	.	.	.	.	.	44
CCOC(=O)C1(Cc2cccc(Cl)c2)CCCN(C(=O)c2ccoc2C)C1 (stereo not drawn)	-2%	10	?	?	25	-3
O=C1CSc2ccccc2N1Cc1ccc(F)cc1	-3%	31*	-53%	?	23	34
O=C(NCCCCNC(=O)C1CCCC1)C1CCCC1	-1%	-2	-14%	31%	-12	15
Nc1ccc2cc3ccc(N)cc3nc2c1	.	.	3.8µM*	2.4µM*	.	.
CCC(Sc1ncc(S(=O)(=O)c2ccc(Cl)cc2)c(=O)[nH]1)C(=O)Nc1ccc(OC)cc1 (stereo not drawn)	.	.	.	.	.	4
COc1ccc(Br)cc1-c1noc(-c2ccccc2F)n1	14%	-2	27%	.	-7	14
CN1C[C@@H]2[C@@H]3C(=O)N(C)C(=O)[C@@H]3[C@](C)(C1=O)N2C(=O)c1ccc(Cl)cc1	11%	.	.	.	.	21
CCOc1ccccc1C(=O)N1CC(=O)Nc2ccc(C)cc2C1c1ccccc1 (stereo not drawn)	.	.	.	.	.	22
O=C1NC[C@@H](Cc2cccc3ccccc23)N(CC2CCCCC2)C1=O	-9%	-4	?	?	-2	-4
CCOC(=O)C1=C(C)N(CCCC(=O)O)C(=O)NC1c1cc2ccccc2c2ccccc12 (stereo not drawn)	.	.	.	.	.	6
COc1ccc(CNC(=O)[C@@H]2CCCN2C(=O)[C@@H]2Cc3ccccc3CN2C(=O)OC(C)(C)C)cc1	-3%	2	?	?	10	1
O=[N+]([O-])c1ccc(NN=Cc2ccc3c(c2)OCO3)nc1	10%	.	.	.	.	78
CCOc1ccccc1N1CCN(Cc2c(C)n(C)n(-c3ccccc3)c2=O)CC1	22%	-2	0%	-11%	14	.
SMILES	HCV inhibitor	Cycloheximide cs	Pf growth 48h	Pf growth 96h	Shiga inhibitor	HCMV antiviral
COc1ccc(-c2nnc(N(C)C(=O)c3cccnc3)s2)cc1	3%	27*	47%	.	46	49
Cc1ccc(N=C2NC(=O)/C(=C/c3cn(C)c4ccccc34)S2)cc1C	13µM*	-2	?	4.7µM*	-4	?
Cc1cccc(-c2onc3ccc(C4(C)OCCO4)cc23)c1	?	13	.	?	44	?
Cc1cc(C)c(Nc2ncccc2C(=O)O)c(C)c1	6%	-2	9%	16%	-19	-6
CC(=O)N(O)c1ccc(C=Cc2ccccc2)cc1	.	.	.	.	.	-99*
Cc1ccccc1C(=O)Nc1ccc2nc(N3CCCCC3)cc(C)c2c1	.	.	.	.	.	-31
